The list is not random: actives were taken first. Their share in the collection is about 12%.
ROMK mod: modulates human ROMK potassium channel activity. Tet-inducible ROMK, thallium flux fluorescence; actives lie on both sides. B-score at 10 µM. 130,000 compounds, 2% hits;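 active means signal ratio slope over the read window, or its plate-corrected B-score, at least 3 SD from the plate mean, either direction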;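 further: B-score of the F/F0 ratio slope over 7 to 12 s after thallium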
Target sequence (P48048 whole entry, looked up): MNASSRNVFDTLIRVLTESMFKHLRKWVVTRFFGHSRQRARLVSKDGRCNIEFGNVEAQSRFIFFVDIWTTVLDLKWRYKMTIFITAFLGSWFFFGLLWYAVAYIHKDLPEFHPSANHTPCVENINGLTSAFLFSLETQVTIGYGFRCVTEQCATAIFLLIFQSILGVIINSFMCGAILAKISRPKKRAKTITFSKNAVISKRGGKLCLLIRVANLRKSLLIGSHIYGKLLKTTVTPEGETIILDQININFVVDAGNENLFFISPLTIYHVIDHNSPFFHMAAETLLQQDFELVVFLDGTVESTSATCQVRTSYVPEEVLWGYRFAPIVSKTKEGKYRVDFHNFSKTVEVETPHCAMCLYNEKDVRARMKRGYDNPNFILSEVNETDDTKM
WT yeast gro inh: growth inhibition of WT yeast, mitochondrial fusion screen; inhibition, % at 10 µM; 190,000 compounds, 2.1% hits; mitochondrial fusion phenotypic screen, WT strain; in the data active means inhibition above about 58%; tested in S. cerevisiae
Cl transport mod: modulators of human KCC2 chloride dependent transport; KCC2 cells, thallium flux FluoZin-2 fluorescence; B-score of Tl+ flux slope (higher = more flux/activation; lower = inhibition) at 10 µM; 190,000 compounds, 2.2% hits; AID 1456;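 active means thallium flux slope and its plate-corrected score both differing from the plate sample mean at a set confidence after two filtering rounds, in either direction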;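 further: slope of fluorescence scaled to starting intensity during 10 to 20 s after thallium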
L major viab: reduces viability of Leishmania major promastigotes; resazurin fluorescence viability; inhibition, % at 10 µM; 200,000 compounds, 9% hits; AID 1063; in the data active means inhibition above about 50%;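 further: promastigotes grown with compound for 44 hours at 28 °C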
m-calpain inh: calpain II (pig) inhibition; purified calpain II, fluorogenic peptide substrate, 30 min; inhibition, % at 16 µM; AID 1236; 220,000 compounds, 0.37% hits;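 active means inhibition above about 50%, limit read from the data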
Hits are given with their value; . = inactive; / = no result shown.

SMILES	ROMK mod	WT yeast gro inh	Cl transport mod	L major viab	m-calpain inh
O=C1CC(N2CCN(c3ccc(O)cc3)CC2)C(=O)N1Cc1cccs1 (stereo not drawn)	/	.	.	.	.
CCc1ccc(C(=O)/C=C/c2ccc([N+](=O)[O-])o2)cc1	.	60	/	100	.
NC(=O)C1CCN(CCC(=O)Nc2ccc3c(c2)CCC3)CC1	.	.	.	80	.
Oc1cccc2ccc(Nc3ccccn3)nc12	.	.	.	100	.
Clc1ccc(OC2CCN(Cc3nc(CC4CC4)no3)CC2)cc1	.	.	.	.	.
CC(C)CCNC(=O)C12CN(Cc3ccccc3)CC1C(c1ccc([N+](=O)[O-])cc1)=NO2 (stereo not drawn)	/	.	.	.	57.7
Cc1ccc(Sc2c(C)nn(C(=O)CNS(=O)(=O)c3ccc(F)cc3)c2C)cc1	.	.	.	.	.
O=C(Nc1cccc(S(=O)(=O)N2CCCCC2)c1)Nc1ccc(Cl)cc1Cl	.	82	.	60	.
Cc1ccc2[nH]c(=O)c3cc(C(=O)N(CCCOC(C)C)Cc4ccco4)sc3c2c1	/	.	/	75.0	.
CCOC(=O)c1sc2nc(CSc3ccccc3)nc(N3CCC(C(N)=O)CC3)c2c1C	.	71.0	.	.	.
CCc1ccccc1NC(=O)CC(O)(C(=O)OC)C(F)(F)F (stereo not drawn)	.	.	/	.	.
Cn1cnc([N+](=O)[O-])c1Nc1cccc(O)c1	/	.	.	.	.
Cc1ccc(-c2ccc(/C=N/N=C3/NC(=O)C(CC(=O)O)S3)o2)c([N+](=O)[O-])c1 (stereo not drawn)	.	.	.	100	.
COc1ccc(Cl)cc1NC(=O)CN(c1ccccc1)S(=O)(=O)N(C)C	/	.	.	99.6	.
Cc1cc(O)c(C(C[N+](=O)[O-])c2ccc(Cl)cc2Cl)c(=O)o1 (stereo not drawn)	.	.	/	.	.
Cc1nn(Cc2ccccc2)c(C)c1NC(=O)CSc1nc2sc3c(c2c(=O)n1C)CCC3	.	/	.	.	/
CC1CC(NC(=O)C2(C)CC2(Cl)Cl)CC(C)(C)C1 (stereo not drawn)	.	.	.	55	.
C/C(=N\NC(=O)Nc1ccccc1)c1ccccc1	/	.	.	.	.
CN1CCN(Cc2nc3ccccc3c(=O)n2Cc2nc(-c3ccc([N+](=O)[O-])cc3)cs2)CC1	/	.	.	100.5	.
O=C(c1ccc(Cl)cc1)N1CCC(c2nc(-c3cccs3)no2)CC1	/	.	.	87.0	.
CCC(C(=O)OCC(=O)Nc1ccc(SC(F)F)cc1)c1ccccc1 (stereo not drawn)	/	73	.	.	51
COc1ccccc1/C=C/C(=O)Nc1nc(N)n(-c2ccccc2)n1	/	/	.	/	.
Clc1ccc(-n2c(SCc3nc4ccccc4[nH]3)nnc2-c2ccncc2)cc1	.	.	/	.	.
COC(=O)[C@H](CC(C)C)NC(=O)N1CCC(C)CC1	/	/	.	/	.
COc1ccccc1NC(=O)CN1CCN(CC(=O)Nc2ccc(F)cc2)CC1	.	.	.	.	.
SMILES	ROMK mod	WT yeast gro inh	Cl transport mod	L major viab	m-calpain inh
CC(C)(C)N/N=C1\CC(c2ccccc2)Oc2ccccc21 (stereo not drawn)	.	62	.	.	.
Cc1ccccc1NC1=NC(=S)N(CC(N)=O)C12CCOC(C)(C)C2 (stereo not drawn)	/	/	.	/	.
Cc1nc2ccccn2c1C(=O)/C=C/c1ccc(F)cc1	/	.	.	86.3	.
CCc1ccc(C2CC(c3cccc(Cl)c3)n3nc(N)nc3N2)cc1 (stereo not drawn)	/	.	.	54	.
O=P(Cc1ccccc1)(c1ccccc1)c1ccccc1	/	.	.	.	.
CN1CCN(CCCCOc2ccccc2C=O)CC1	.	.	.	100	.
CCN(CC)CCNC(=O)c1ccc2c(c1NCCO)C(=O)c1ccccc1C2=O	/	/	.	/	.
O=C1NC(=S)S/C1=C\c1cc2ccccc2nc1N1CCCCC1	/	/	/	/	56
COc1cccc(C2CC(c3ccccc3)Nc3nc(N)nn32)c1 (stereo not drawn)	/	.	.	.	.
COc1cc(/C=N/N(C)c2ccccc2)cc(Cl)c1O	.	59	/	.	.
COC(=O)c1cc2oc(C)cc2n1CC(=O)N1CCCc2ccccc21	/	.	.	.	.
COc1ccc(NCc2ccc([N+](=O)[O-])s2)c(OC)c1	.	.	.	98.0	.
Cc1ccc(C(=O)Nn2c(N)c(S(=O)(=O)c3ccc(C)cc3)c3nc4ccccc4nc32)cc1	.	.	.	.	.
CCc1c(C)c(C#N)c2nc3ccccc3n2c1NCc1ccco1	.	.	-3.8	.	.
O=C(/C=C/c1ccc(Br)cc1)NC1CCCCCC1	/	.	.	.	.
O=C(CCCN1CCC(O)(c2ccc(Cl)cc2)CC1)c1ccc(F)cc1	/	.	.	97.3	.
Cc1cc(C)n2nc(C(=O)Nc3ccc4c(c3)OCO4)nc2n1	/	.	.	67.3	.
O=C(O)CC(CC(=O)O)(C(=O)O)c1ccccc1	/	/	.	/	.
N#Cc1ccc(C(c2nnnn2C2CCCC2)N2CCC(Cc3ccccc3)CC2)cc1 (stereo not drawn)	/	.	.	.	.
CCCCn1c(SCC(=O)c2ccc3c(c2)NC(=O)CO3)nc2cc(S(N)(=O)=O)ccc21	.	.	.	.	.
COc1ccc(-c2csc(NC(=O)c3ccc(OCC(=O)N4CCOCC4)c(OC)c3)n2)cc1OC	/	.	.	71	.
O=C(CN(Cc1ccccc1)S(=O)(=O)c1ccc2c(c1)OCCO2)N/N=C/c1cccc(Br)c1	.	.	.	80	.
CCC(COC(=O)Nc1ccccc1)NC(=O)OC(C)C (stereo not drawn)	.	.	.	.	.
COc1ccc(OC)c(NC(=S)N(CCc2c(C)[nH]c3ccccc23)Cc2cccs2)c1	.	.	.	.	.
O=[N+]([O-])c1ccccc1/C=N/N1CCN(c2ccncc2S(=O)(=O)N2CCCCC2)CC1	/	.	.	99	.
SMILES	ROMK mod	WT yeast gro inh	Cl transport mod	L major viab	m-calpain inh
CCOc1ccc(NC(=O)N(C2CCCCC2)C(C)c2ccncc2)cc1 (stereo not drawn)	/	.	/	.	.
COc1cc(SC)ccc1C(=O)Nc1nccs1	.	.	.	.	.
COCCn1c(SCC(=O)Nc2cc(C(C)(C)C)nn2-c2ccccc2)nc2ccccc2c1=O	.	.	.	54	.
CCCc1nnc(SCC(=O)N2CCOCC2)n1CC1CCCO1 (stereo not drawn)	/	.	.	.	.
Cc1ccccc1OCCOCCN1CCCCCC1	.	.	.	99	.
FC(F)(F)c1ccc(C2[C@H]3CN(CC4CCCCC4)[C@H](c4ccccc4)C34CC2(c2cccnc2)C4)cc1 (stereo partly drawn)	/	/	.	/	.
CSc1ccccc1NC(=O)c1ccc(CN2CCOCC2)cc1	.	.	.	.	.
COc1ccc(-c2cc(C(=O)NNC3=NCCC3)c3c(C)nn(-c4ccccc4)c3n2)cc1	.	.	.	.	.
O=C(Oc1ccc(C(=S)N2CCCCC2)cc1)c1ccccc1	/	.	.	.	.
COc1ccc2c(=O)c3c(=O)n(Cc4ccco4)c(-c4ccc(C)cc4)nc3oc2c1	.	.	/	59	.
Cc1nn(C)cc1CN1CCCC(C(=O)c2ccc(-c3ccccc3)c(F)c2)C1 (stereo not drawn)	.	.	/	97.3	.

Screening data deposited in PubChem by several laboratories.
